Compounds without any hit were thinned out: in the full panel of roughly 83,000, 20% have a hit.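 Cells were grown in 96-well plates and exposed to the test compound at a single concentration for 48 hours; results are reported as percent growth, with values below 10 considered active.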 Values without a mark were called inactive. Active and inactive are the calls of the source.
Columns and labels:
Assay in all cases: NCI-60 one-dose screen, 48 h (100 = growth as untreated, 0 = no growth, -100 = all killed)
Conditions in all cases: 10 µM unless noted
SR leukemia = tested on: SR leukemia
RPMI-8226 leukemia = tested on: RPMI-8226 leukemia
OVCAR-8 ovarian = tested on: OVCAR-8 ovarian
OVCAR-5 ovarian = tested on: OVCAR-5 ovarian
OVCAR-4 ovarian = tested on: OVCAR-4 ovarian
SK-OV-3 ovarian = tested on: SK-OV-3 ovarian
IGROV1 ovarian = tested on: IGROV1 ovarian
OVCAR-3 ovarian = tested on: OVCAR-3 ovarian
HS 578T breast = tested on: HS 578T breast
NCI/ADR-RES ovarian = tested on: NCI/ADR-RES ovarian

Row | Structure (SMILES) | growth (SR leukemia) | growth (RPMI-8226 leukemia) | growth (OVCAR-8 ovarian) | growth (OVCAR-5 ovarian) | growth (OVCAR-4 ovarian) | growth (SK-OV-3 ovarian) | growth (IGROV1 ovarian) | growth (OVCAR-3 ovarian) | growth (HS 578T breast) | growth (NCI/ADR-RES ovarian)
1 | COc1cc2oc(-c3cccc(C(=O)Nc4ccc(Cl)cc4)c3)cc(=O)c2c(OCCNC(=O)[C@@H](N)CCC(=O)O)c1OC | 42.7% | 25.5% | 73.7% | 76.9% | 91.9% | 88.8% | 62.9% | 113% | 88.9% | 97.4%
2 | COc1cc2oc(-c3cccc(C(=O)Nc4cccc([N+](=O)[O-])c4)c3)cc(=O)c2c(OC)c1OC | 55% | 68.9% | 5.89% (active) | 83.5% | -6.32% (active) | -9.46% (active) | 22.1% | 26.7% | -5.03% (active) | -18.2% (active)
3 | COc1cc(C2CC(c3cc(OC)c(OC)c(OC)c3)=NN2c2ccccc2)ccc1OCc1ccc(C)cc1 (stereo not given) | 105% | 102% | 98% | 105% | 89.2% | 101% | 94.2% | 101% | 94.5% | 101%
4 | COc1ccc(-c2nc3ccc(C(=O)NN4C(=O)c5ccc([N+](=O)[O-])cc5C4=O)cc3[nH]2)cc1 | 89.1% | 80.9% | 97.5% | 88.6% | 101% | 94.8% | 101% | 115% | 104% | 102%
5 | COc1c(F)ccc(C(=O)Nc2ccc3nc(NC(=O)C4CCCN(S(=O)(=O)c5cccc(C(F)(F)F)c5)C4)sc3c2)c1F (stereo not given) | 38.4% | 54.4% | 94.5% | 101% | 74.3% | 102% | 77.5% | 88.1% | 61.1% | 84.3%
6 | COc1cc2nc(SCc3ccccc3)n(-c3ccc(Cl)cc3)c(=O)c2cc1OC | 5.33% (active) | 34% | -19.9% (active) | 34.3% | -55.6% (active) | -19.1% (active) | 4.02% (active) | -42.6% (active) | -9.89% (active) | -30.4% (active)
7 | COc1cc(C2CC(c3cc(OC)c(OC)c(OC)c3)=NN2C(C)=O)ccc1OCc1ccccc1 (stereo not given) | 32.1% | 24.2% | 46.7% | 59.8% | 22.3% | 71.3% | 42.9% | 41% | 41% | 38.4%
8 | Cc1ccc([C@H]2C(C(=O)c3ccc(Cl)cc3)C3(N[C@@H]2c2ccccc2)C(=O)Nc2ccccc23)cc1 (stereo not given in full) | 23.3% | 6.4% (active) | 66% | 52.2% | 49.4% | 53.2% | 59.4% | 37.3% | 60.3% | 35.4%
9 | Cc1ccc(NC(=O)[C@]23CCC(C)(C)CC2C2=CCC4[C@@]5(C)C[C@@H](O)[C@H](O)[C@@](C)(CO)C5CC[C@@]4(C)[C@]2(C)CC3)cc1 (stereo not given in full) | -11.8% (active) | -29.1% (active) | 44.9% | 6.37% (active) | 38.7% | 28.4% | 54.3% | 41.2% | 32.4% | 31.4%
10 | Cc1ccc([C@H]2C(C(=O)c3ccc(Cl)cc3)C3(N[C@@H]2c2ccccc2)C(=O)Nc2ccc(Cl)cc23)cc1 (stereo not given in full) | -3.12% (active) | 32.4% | 59.3% | 67.5% | 57.4% | 67.4% | 50.9% | 45.8% | 74.4% | 54.6%
11 | CCOc1ccc(C(=O)NC(=S)Nc2ccc(S(N)(=O)=O)cc2)cc1 | 97.7% [100 µM] | 102% [100 µM] | 89% [100 µM] | 103% [100 µM] | 84.7% [100 µM] | 102% [100 µM] | 96.4% [100 µM] | 97.9% [100 µM] | 89.2% [100 µM] | 102% [100 µM]
12 | Cn1cc(-c2cc(N)n3nc(-c4cn(C)c5ccccc45)cc3n2)c2cc(Cl)ccc21 | 4.5% (active) | -8.66% (active) | -91% (active) | -13.9% (active) | -34.5% (active) | 72.1% | -4.76% (active) | -44.6% (active) | -11.1% (active) | -11.5% (active)
13 | CC(C)CSc1nc(NCCc2c[nH]c3ccccc23)c(C#N)c(-c2ccc(Cl)cc2)n1 | 7.81% (active) | 36.3% | 76.2% | 80.5% | 78.3% | 81.7% | 96.2% | 76.4% | 51.6% | 54.7%
14 | CN(C)c1nc(NCCNS(=O)(=O)c2ccc(C(=O)/C=C/c3ccc(F)cc3)cc2)nc(Nc2ccc(F)cc2)n1 | -34.5% (active) | -15.4% (active) | -96.2% (active) | -97.4% (active) | -82% (active) | -0.953% (active) | -84.6% (active) | -97.4% (active) | -11.3% (active) | -91.6% (active)
15 | COc1ccc(NC(=O)[C@@H](N)Cc2ccccc2)cc1C(=O)Nc1cccc(C2CC(=O)c3c(cc(OC)c(OC)c3OC)O2)c1 (stereo not given in full) | 14.7% | 20.2% | 29.1% | 101% | 54.7% | 152% | 74.5% | 64% | 77.6% | 39.3%
16 | COc1ccc(-c2nc(SCC(C)C)nc(NCCc3c[nH]c4ccccc34)c2C#N)cc1 | 19.7% | 42.8% | 80.4% | 81.5% | 73.8% | 71.7% | 101% | 85.4% | 43.2% | 61.3%
17 | O=C(/C=C/Nc1ccc(Cl)cc1)c1ccc2c(c1)Nc1ccccc1S2 | 58.1% | 62.3% | 12.4% | 83.4% | 2.72% (active) | 20.7% | 39.5% | 61.5% | 8.24% (active) | 25.7%
18 | COc1cc2oc(-c3cccc(NC(=O)[C@H](Cc4ccccc4)NC(=O)OC(C)(C)C)c3)cc(=O)c2c(OC)c1OC | 22.5% | 22.7% | 26.7% | 80.8% | 41.4% | 78.7% | 32.7% | 36.3% | 16.4% | 29.6%
19 | O=C(c1ccc(OCCN2CCOCC2)cc1)C1[C@H](c2ccc(Cl)cc2)[C@@H](c2ccccc2)NC12C(=O)Nc1ccc(Br)cc12 (stereo not given in full) | -45.3% (active) | 9.08% (active) | 28.6% | 41.3% | 50.3% | 37% | 22.6% | 29.5% | 57.2% | 18.4%
20 | COc1ccc(C(SCCNCc2cc(N(C)C)ccn2)(c2ccccc2)c2ccccc2)cc1 | -43.2% (active) | -27.1% (active) | -5.35% (active) | -13.8% (active) | 22.3% | -5.07% (active) | 11.4% | -1.36% (active) | -23.1% (active) | -46.1% (active)
21 | CCCCSc1nc(Nc2ccc(C(C)=O)cc2)c(C#N)c(-c2ccc(OC)cc2)n1 | 70.9% | 91% | 27.5% | 57.9% | -45.4% (active) | 106% | 38.5% | 20.8% | 66.1% | 58.1%
22 | COc1c(F)ccc(C(=O)Nc2ccc3nc(NC(=O)C4CCCN(S(=O)(=O)C5CC5)C4)sc3c2)c1F (stereo not given) | 10.3% | 19% | 36.4% | 77.4% | 38.5% | 43.7% | 69.3% | 66.5% | 17.6% | 33.2%
23 | COc1ccccc1C(=O)NN1C(=O)/C(=C/C2=Cc3ccccc3OC2)SC1=S | 92.1% | 88.6% | 99.9% | 109% | 102% | 94.5% | 107% | 107% | 111% | 107%
24 | O=C(COc1ccc(NC(=O)Nc2ccccc2)cc1)N=Nc1c(O)[nH]c2ccc([N+](=O)[O-])cc12 | 19.1% | 53.9% | -30.5% (active) | 61.2% | 7.38% (active) | 56.7% | 22.5% | -76.9% (active) | -8.84% (active) | 113%
25 | CCCCSc1nc(NCCc2c[nH]c3ccccc23)c(C#N)c(-c2ccc(OC)cc2)n1 | 5.98% (active) | 30.7% | 79.2% | 87% | 67.2% | 83.7% | 102% | 83.6% | 47% | 51.7%

Source: PubChem BioAssay (NCI)
